Laboratory results from PubChem BioAssay (NCI).
The panel holds about 83,000 compounds, 20% with a hit somewhere; the sample as a whole holds those more often.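 Note: values are percent growth. 100 is the growth of untreated cells, values between 100 and 0 indicate rising inhibition; between -100 and 0 indicates cell death.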 Values without a mark were called inactive. The source made the active and inactive calls. Rule for the calls: active = growth percent below 10; inactive = the rest.

system: HL-60(TB) leukemia; assay: NCI-60 one-dose screen, 48 h (100 = growth as untreated, 0 = no growth, -100 = all killed); details: 10 µM unless noted

Question: With `CN(C)c1ccc(/C=C\c2cccc[n+]2C)cc1` as the compound, how does the growth read?
Answer: 27.2%

Question: `CCN(CC)c1ccc(CNc2cc(C)nc3ccccc23)cc1` was tested. Which growth did it give?
Answer: 81.1%

Question: With `CCN(CC)CC(=O)Nc1c(C)cccc1C` as the compound, how does the growth read?
Answer: 107%

Question: `C#CC[C@H](N)C(=O)O` was tested. Which growth did it give?
Answer: 99.9% [20 µM]

Question: `COc1nc2ccccc2cc1-c1nc2c(cnn2-c2ccc(Br)cc2)c(=O)[nH]1` was tested. Which growth did it give?
Answer: 8.57% (active)

Question: For `Cc1cccc2c1O/C(=C\c1ncc([N+](=O)[O-])n1C)C2=O`, which growth is on record?
Answer: -9.87% (active)

Question: For `CCOc1cc(C2C(Cl)C(=O)N2n2cnnc2)ccc1O` (configuration not stated), which growth is on record?
Answer: 101%

Question: With `Nc1ncnc2c1ncn2C1OC(COP(=O)(O)O)C(O)C1O` (configuration not stated) as the compound, how does the growth read?
Answer: 102%

Question: `Cc1cc(N/N=C/c2nc(-c3ccc(Br)cc3)oc2C)c2cc(Br)ccc2n1` was tested. Which growth did it give?
Answer: 18.9%

Question: With `O=C(N/N=C/c1c(Cl)cccc1Cl)c1ccccc1Nc1ccnc(C(F)(F)F)c1` as the compound, how does the growth read?
Answer: 96.5%

Question: Which growth does the source give for `O=[N+]([O-])C1=C(c2ccccc2)SC=C(c2ccccc2)S1` here?
Answer: 70.9%

Question: How did the growth turn out when `Cc1cc2nc3c4cc(N)ccc4n(CCN(C)C)c3nc2cc1C` was run?
Answer: 4.7% (active)

Question: How did the growth turn out when `O=C(Cc1ccc(/C=C/C(=O)c2ncc[nH]2)cc1)Nc1cc(C(F)(F)F)cc(C(F)(F)F)c1` was run?
Answer: 52.1%

Question: `CN(Cc1ccccc1)Cc1ccccc1` was tested. Which growth did it give?
Answer: 93.4%

Question: `COc1ccc(OC)c(CCn2cncc2-c2c[nH]c3cc(Br)ccc23)c1` was tested. Which growth did it give?
Answer: -9.46% (active)

Question: `C=CCN1C(=O)c2cccc3c(N4CCOCC4)ccc(c23)C1=O` was tested. Which growth did it give?
Answer: -5.15% (active)

Question: For `O=C(CBr)OCc1ccc([N+](=O)[O-])o1`, which growth is on record?
Answer: 118%
